These results are taken from PubChem BioAssay (NCI).

The panel holds about 83,000 compounds, 20% with a hit somewhere; the sample as a whole holds those more often.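 How to read the values: 0–100, growth inhibition (40 = 60% inhibited); 0, no net growth; -100 to 0, cell death (-40 = 40% of starting cells died; -100 = all dead).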 A number with no mark means an inactive call. Active and inactive are the calls of the source.

In this test the test system is HL-60(TB) leukemia. Nature of the test: NCI-60 one-dose screen, 48 h (100 = growth as untreated, 0 = no growth, -100 = all killed). The settings on record: 10 µM unless noted. Here is the method: Growth inhibition of the HL-60(TB) human tumor cell line is measured as a screen for anti-cancer activity. Cells are grown in 96 well plates and exposed to the test compound for 48 hours. Compounds are tested at a single concentration, which is 10^-5 M for most compounds. The reported endpoint is percent growth (GI% or GIPRCNT), where numbers from 0 - 100% represent growth inhibition, and numbers from -100% - 0 represent cell death. For example, a value of 40 represents 60% growth inhibition. A value of 0 means no net growth occurred over the course of the experiment. A value of -40 indicates 40% of cells at the beginning of the experiment died by the end of the experiment. A value of -100 means all cells are dead at the end of the experiment.
NCI-60 Human Tumor Cell Lines Screen was performed using the standard one-dose NCI protocol, which is described in more detail at https://dtp.cancer.gov/discovery_development/nci-60/default.htm.
Compounds with GIPRCNT values below 10 were considered active. Activity score was based on GIPRCNT using the following formula: […]
Score is 0 for GIPRCNT values of 100 or above, 50 for GIPRCNT values of 0, and 100 for GIPRCNT values of -100.
As to `CN(C)c1ccc(/C=C/c2ccnc3c(O)cccc23)cc1`, the growth is -26% (active).
Consider `C/C(=N/N=C(N)N)c1ccc(N)cc1`, for which the growth was 60.1%.
`CCC(c1ccc(OC)cc1)C(CC)c1ccc(O)c(CN2CCN(C)CC2)c1` (stereo not given): the growth is 55.3%.
Turning to `CCCCCCCCO/N=C\c1c2c(O)c3c(O)c(C)c4c(c3c1O)C(=O)C(C)(O/C=C\C(OC)C(C)C(OC(C)=O)C(C)C(O)C(C)C(O)C(C)/C=C\C=C(\C)C(=O)N2)O4` (stereo not given), the growth is -10.2% (active).
For the compound `Cn1ccnc1C(=O)/C=C/c1ccc(C(=O)Nc2ccc(S(F)(F)(F)(F)F)cc2)cc1`, the growth is -30.1% (active).
Then `CCN(CC)CCN1C(=O)c2c(c(C)c3c(oc4ccc(O)cc43)c2C)C1=O`, with -6.29% (active); and `O=C1c2c(c(=O)[nH]c3ccccc23)CCN1Cc1ccccc1`, with 118%; and `COc1ccc(-c2onc(N)c2-c2cc(OC)c3c(c2)OCO3)cc1`, with -31.4% (active).
Consider `CCCCCCCCCCCCSC1=C(Cl)C(=O)C(OC)=C(OC)C1=O`, for which the growth is -46.2% (active).
For the compound `CC1=NN(c2cccc(S(N)(=O)=O)c2)C(=O)C1`, the growth was 124%.
In the case of `COc1ccc(NC(=O)c2sc3nc(C)c(C(O)c4ccccc4)cc3c2N)cc1` (stereo not given), the growth was -51.9% (active).
`Cc1cc(=O)[nH]c(=O)n1Cc1cn(-c2c3ccccc3nc3ccccc23)nn1`: the growth was 16.3%.
With `O=[N+]([O-])c1cc([N+](=O)[O-])c(N2CCCC2)cc1NN=C(c1ccc(O)cc1)c1ccc(O)cc1` the figure was 122%; with `CSC1=NCCCC1`, 99.8%; with `Nc1nc(N)c2c(n1)NC(c1ccc3c(c1)OCO3)CC(c1cccc(Nc3ccncc3)c1)=N2` (stereo not given), 57%.
With `CCn1cc(C(=O)O)c(=O)c2cc(F)c(N3CCNCC3)cc21`, the growth was 96.9%.
Consider `CC(C)NC(=O)OCC#CCOC(=O)NC(C)C`, for which the growth is 95.7%.
On to `CCCCn1c(-c2ccc(C(=O)O/N=C(\N)c3ccc4c(c3)OCO4)cc2)nc(-c2ccccc2)c1-c1ccccc1`, for which the growth was -52.4% (active).
With `COc1ccc2c(c1)c(-c1noc(-c3cn(C)c4ncc(F)cc34)n1)cn2C`, the growth is 84.6%.
With `CC1(C)NC2=C(C(Nc3cccnc3)N1)C(c1ccc([N+](=O)[O-])cc1)C(C(=O)c1ccc(N=[N+]=[N-])cc1)O2` (stereo not given) the figure was 104%; with `Nc1cccc(Cl)c1N`, 79%; with `N#CCCOc1ccccc1`, 88.7%.
Turning to `CCN(CC)CC#CCOC(=O)[C@]1(C)CCC[C@]2(C)c3ccc(C(C)C)cc3CC[C@@H]12`, the growth is 63.6%.
Consider `Cc1nn2c(/C=C3/C(=O)Nc4ccc(Cl)cc43)c(-c3ccccc3)nc2s1`, for which the growth is 81.5%.
Regarding `O=C1c2ccccc2NC(c2cn(-c3ccccc3)nc2-c2cccs2)N1Cc1ccccc1` (stereo not given), the growth is -6.57% (active).
Turning to `C=C(C)CCC(C)N1CCC(N2CCC(C(=O)NCCc3ccccc3)CC2)CC1` (stereo not given), the growth was 27.4%.
`Cc1cc(C)nc(SC2=C(Nc3ccc(O)cc3)C(=O)N(Cc3ccccc3)C2=O)n1`: the growth is 60.6% [40 µM].
As to `CCCCn1cc(C(=O)/C(C#N)=C/c2cc3ccccc3nc2Cl)c2cc(OC)ccc21`, the growth was 88.7%.
For `CCCCC#Cc1c(I)n(C2OC(CO[Si](C)(C)C(C)(C)C)C3OC(C)(C)OC32)c(=O)[nH]c1=O` (stereo not given), the growth is -29.4% (active).
As to `Cc1nc2c(nnn2-c2ccccc2)c2nc(-c3ccc(Cl)cc3)oc(=O)c12`, the growth is 98.8%.
Regarding `CC1=C/C(=N\N=C2/C=C(C)CC(C)(C)C2)CC(C)(C)C1`, the growth was 84.1%.
On to `O=C(N/N=C/C=C\c1ccccc1)C(=O)N/N=C/C=C/c1ccccc1`, for which the growth is 110%.
For the compound `CCOC(=O)c1c(-c2ccccc2)n2c(=O)cc(C)c3c(O)c(O)cc1c32`, the growth is 11.7%.
Then `Cc1nc2sc(C(=O)Nc3ccccc3)c(N)c2cc1C(C)O` (stereo not given), with -2.23% (active); and `C/C(Cc1ccc(Cl)cc1)=C(\c1ccc(O)cc1)c1ccc(Cl)cc1`, with 95.7%.
With `Nc1ccccc1-c1n[nH]c(=O)[nH]c1=O` the figure was 105%; with `Cc1ccnc2nc(C(=O)OCC(=O)Nc3ccc(-c4ccccc4)cc3)nn12`, 72.8%; with `c1ccc(CP(Cc2ccccc2)c2ccccc2)cc1`, 84.2%.
`COc1ccc(/C=C2\CCCC3=C2NC(N)=NC3c2ccc(OC)c(OC)c2)cc1OC` (stereo not given): the growth is 42.4%.
For the compound `CCc1nnc(NC(=O)c2ccoc2COc2ccccc2)s1`, the growth is 19.3%.
